# Counter-ions that a name gives are not always drawn.
# Experiments:
# Assay in all cases: thermal shift delta Tm vs DMSO control; higher = stronger stabilization (binding)
# Details in all cases: 12.5 µM; protein concentration 2 µM
# LOC_OS02G45750-cb003 = system: LOC_OS02G45750-cb003
# How it was run: (§1)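 Compounds dissolved in DMSO were added to purified rice kinase domain constructs, which had been expressed in E. coli, for differential scanning fluorimetry. Each well held 19.5 μl of 2 μM kinase in 100 mM potassium phosphate pH 7.5, 150 mM NaCl, 10% glycerol and 5 × SYPRO Orange. Fluorescence was followed from 25°C to 95°C at a rate of 0.05°C/s. Shifts in Boltzmann-fitted melting temperature are triplicate means relative to DMSO-only protein.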
# LOC_OS02G54510-cb004 = system: LOC_OS02G54510-cb004
# How it was run: as §1
# LOC_OS03G04050-cb001 = system: LOC_OS03G04050-cb001
# How it was run: as §1
# LOC_OS03G12390-cb001 = system: LOC_OS03G12390-cb001
# How it was run: as §1
# LOC_OS03G27990-cb004 = system: LOC_OS03G27990-cb004
# How it was run: as §1
# LOC_OS03G50450-cb001 = system: LOC_OS03G50450-cb001
# How it was run: as §1
# LOC_OS03G50810-cb003 = system: LOC_OS03G50810-cb003
# How it was run: as §1
# LOC_OS04G35114-cb001 = system: LOC_OS04G35114-cb001
# How it was run: as §1
# LOC_OS04G38480-cb003 = system: T1, LOC_OS04G38480-cb003
# T1 sequence (whole entry): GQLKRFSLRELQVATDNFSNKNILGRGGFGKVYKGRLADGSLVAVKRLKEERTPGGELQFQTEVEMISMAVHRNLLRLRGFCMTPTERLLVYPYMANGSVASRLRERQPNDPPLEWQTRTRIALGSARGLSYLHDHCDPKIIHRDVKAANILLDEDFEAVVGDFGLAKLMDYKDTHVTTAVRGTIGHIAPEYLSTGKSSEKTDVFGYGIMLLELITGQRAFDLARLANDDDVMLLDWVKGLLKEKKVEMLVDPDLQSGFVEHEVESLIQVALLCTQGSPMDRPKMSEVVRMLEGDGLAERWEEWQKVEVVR
# How it was run: as §1
# LOC_OS04G41100-cb001 = system: T2, LOC_OS04G41100-cb001
# T2 sequence (whole entry): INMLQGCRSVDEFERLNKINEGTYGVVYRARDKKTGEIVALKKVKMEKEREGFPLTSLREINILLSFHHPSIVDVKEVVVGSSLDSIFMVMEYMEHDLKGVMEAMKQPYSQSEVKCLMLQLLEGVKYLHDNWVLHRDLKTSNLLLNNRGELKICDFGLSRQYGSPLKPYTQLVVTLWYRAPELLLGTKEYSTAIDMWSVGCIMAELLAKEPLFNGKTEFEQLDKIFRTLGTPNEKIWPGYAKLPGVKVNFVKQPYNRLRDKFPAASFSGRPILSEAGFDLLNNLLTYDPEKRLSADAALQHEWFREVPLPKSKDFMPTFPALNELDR
# How it was run: as §1
Compound,thermal shift delta Tm (LOC_OS02G45750-cb003) [°C],thermal shift delta Tm (LOC_OS02G54510-cb004) [°C],thermal shift delta Tm (LOC_OS03G04050-cb001) [°C],thermal shift delta Tm (LOC_OS03G12390-cb001) [°C],thermal shift delta Tm (LOC_OS03G27990-cb004) [°C],thermal shift delta Tm (LOC_OS03G50450-cb001) [°C],thermal shift delta Tm (LOC_OS03G50810-cb003) [°C],thermal shift delta Tm (LOC_OS04G35114-cb001) [°C],thermal shift delta Tm (LOC_OS04G38480-cb003) [°C],thermal shift delta Tm (LOC_OS04G41100-cb001) [°C]
NC[C@@](O)(c1ccc(Cl)cc1)c1ccc(-c2cn[nH]c2)cc1,1.24,0.3,0.31,0.49,0.56,0.8,0.36,1.05,1.51,0.81
COc1cc(OC)cc(N(CCNC(C)C)c2ccc3ncc(-c4cnn(C)c4)nc3c2)c1,1.81,2.46,0.37,0.27,0.3,0.28,0.45,0.74,2.14,0.41
Cc1ccc([N+](=O)[O-])cc1S(=O)(=O)N(C)/N=C/c1cnc2ccc(Br)cn12,1.33,0.35,0.72,0.02,0.5,0.64,0.47,1.17,3.16,1.09
OC1CCC(Oc2cccc3cnc(Nc4ccc5nc[nH]c5c4)nc23)CC1 (stereo not given),17.1,2.66,0.39,8.52,5.39,7.93,7.28,7.42,4.8,5.03
CC#CC(=O)N1CC[C@@H](n2c(=O)n(-c3ccc(Oc4ccccc4)cc3)c3c(N)ncnc32)C1 [ONO-4059 (GS-4059) hydrochloride],0.78,0.65,0.51,-0.67,0.44,0.4,0.3,0.12,0.62,0.03
CN1CC[C@H](c2c(O)cc(O)c3c(=O)cc(-c4ccccc4Cl)oc23)[C@H](O)C1 [Flavopiridol (Alvocidib)],1.64,0.69,0.2,1.66,1.06,0.4,0.4,2.64,0.88,0.66
NC1(Cc2ccc(Cl)cc2)CCN(c2ncnc3[nH]ccc23)CC1,0.79,0.26,0.46,1.47,0.26,0.97,0.62,0.68,0.64,0.33
c1nc2c(NC3CCCCC3)nc(Nc3ccc(N4CCOCC4)cc3)nc2[nH]1 [Reversine],8.28,4.92,0.32,9.58,5.33,9.57,5.17,6.36,3.21,0.65
Cc1ccc(-n2nc(C(C)(C)C)cc2NC(=O)NCc2cc(F)ccc2Oc2ccc3c(cnn3CCO)c2)cc1 [Pexmetinib (ARRY-614)],0.81,2.56,0.65,1.05,0.31,0.02,0.36,0.41,1.51,1.43
CC(C)CC(=O)Nc1n[nH]c2c1CN(C(=O)C1CCN(C)CC1)C2(C)C,0.62,0.36,0.36,0.64,0.15,0.29,1.12,0.47,0.59,3.27
Cc1ncc(-c2ccnc(Nc3ccc(S(C)(=O)=O)cc3)n2)n1C(C)C,4.52,0.65,0.19,3.93,0.85,0.58,1.7,1.83,2.87,4.97
Cc1cc(C)c(/C=C2\C(=O)Nc3ccccc32)[nH]1 [Semaxanib (SU5416)],0,0.58,0.69,4.53,1.72,2.32,2.91,6.57,2.87,0.32
Cc1nc(NC(=O)N2CCC[C@H]2C(N)=O)sc1-c1ccnc(C(C)(C)C(F)(F)F)c1 [Alpelisib (BYL719)],-0.52,0.02,0.28,0.2,0.55,0.38,0.21,1.56,0.94,0.49
CN(C)C/C=C/C(=O)Nc1cc2c(Nc3ccc(F)c(Cl)c3)ncnc2cc1O[C@H]1CCOC1 [Afatinib (BIBW2992) Dimaleate],1.42,0.08,0.35,2.3,1.68,0.41,1.38,5.35,2.08,0.45
N#Cc1ccc2[nH]c(O)c(-c3ccc(CN4CCOCC4)cn3)c2c1,1.77,-0.01,0.4,2.43,0.48,0.53,1.1,1.83,-0.4,2.66
N#CC(=C(/N)Sc1ccccc1N)/C(C#N)=C(\N)Sc1ccccc1N,0.68,-0.59,0.78,1.33,0.63,0.62,0.78,-0.47,-1.15,0.28
COc1nccc(-c2c(-c3ccc(F)cc3)ncn2C2CCC(O)CC2)n1 (stereo not given),0.57,-0.06,0.08,0.08,0.19,0.52,0.48,0.56,1.13,0.51
CC1(C)C=Cc2c(ccc3c2OC[C@@H](c2ccc(O)cc2O)C3)O1 [Glabridin],0.34,-0.24,0.88,0.93,0.6,0.36,0.74,0.79,1.12,0.7
C=CC(=O)N1CCC[C@@H](n2nc(-c3ccc(Oc4ccccc4)cc3)c3c(N)ncnc32)C1,1.46,1.25,0.88,0.1,0.51,1.39,1.07,3.03,1.2,0.37
COc1ccc(COc2cc3oc(=O)c4cc(C(C)O)ccc4c3cc2OC)cc1 (stereo not given) [Palomid 529 (P529)],-0.8,0.29,0.37,-0.47,0.35,0.19,0.52,0.78,1.4,0.32
